Experimental data published in PubChem BioAssay AID1053125 (Broad Institute, 2014).
Entries with a potency or affinity are not part of this list. A number with no mark means an inactive call.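 Rule for the calls: active = viability loss whose fitted half-maximal concentration is at most twice the top valid tested dose; inconclusive = flat curve with 30 to 70% loss, or poor fit; inactive = the rest.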

Assay: HepG2 cell cytotoxicity, dose response, cytotoxicity control, ATP luminescence, cherry-pick, set 6 (AID 1053125);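 note: negative values mean loss of viability signal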
Conditions: HepG2 viability, ATP luminescence (CellTiter-Glo), 72 h; series mostly up to 26 µM; activity change, negative = cytotoxicity: at the top concentration

SMILES | activity change, negative = cytotoxicity [%]
CC12CC(c3ccccc3O1)C(C(=O)OCc1ccccc1)C(=O)N2 (stereo not drawn) | -4.78
CC(C)OP(=O)(O)NC(=O)c1ccccc1 | -5.2
N#CC1=C(N)Oc2cc(O)ccc2C1c1ccc2c(c1)OCO2 (stereo not drawn) | -4.19
